# Source: PubChem BioAssay (Tox21)
# Results filed as inconclusive are left out. A number with no mark means an inactive call. Activity calls are given as the source filed them. Calls come from the whole dose curve.
# Biological target: 5-hydroxytryptamine receptor 2A (Homo sapiens) (UniProt P28223)
# Experiment: 5-hydroxytryptamine receptor 2A (HTR2A) small molecule agonists, cell-based qHTS assay (AID 1963587); note: nearly all actives have a fitted effect of over 30% in size
# Settings: HTR2A-CHO cells, calcium flux fluorescence, agonist mode; series mostly up to 76.8 µM; activation: at the top concentration
# Source text: National Center for Advancing Translational Sciences [NCATS]
# Division of Preclinical Innovation [DPI]
# U.S. Environmental Protection Agency [EPA]
# National Institutes of Environmental Health Sciences [NIEHS]
# National Toxicology Program [NTP]
# U.S. Food and Drug Administration [FDA]
# The HTR2A receptor is a subtype of the 5-HT2 receptor that belongs to the serotonin receptor family and is a G protein-coupled receptor (GPCR). The HTR2A-CHO cell line stably expressing human 5-hydroxytryptamine receptor 2A (HTR2A) can be used for screening agonists of interactions between 5-HT2 and its ligands. The HTR2A-CHO calcium flux assay is a homogeneous fluorescence-based assay for detecting the intracellular calcium level using FDSS kinetic plate reader system.
# HTR2A-CHO cells were dispensed at 2000 cells/3uL/well in 1536-well black-clear bottom plates using a Multidrop Dispenser. After the assay plates were incubated at a 37 C/5% CO2 incubator for 18 h, 3 uL of Dye Loading Buffer was transferred to the assay plate by a Flying Reagent Dispenser. The assay plates were incubated at 37 C for 1h. For agonist mode, 23 nL of compounds dissolved in DMSO, positive controls or DMSO only was transferred to the assay plate by a pin tool. The fluorescence intensity in the plates was measured using FDSS 7000EX kinetic plate reader for 2 min at 1 sec intervals.
# % is set by controls: 0 for no effect and ±100 for the full control effect; potency is the fitted concentration of half-maximal effect.
# Sequence of 5-hydroxytryptamine receptor 2A (Homo sapiens) (P28223 whole entry, looked up): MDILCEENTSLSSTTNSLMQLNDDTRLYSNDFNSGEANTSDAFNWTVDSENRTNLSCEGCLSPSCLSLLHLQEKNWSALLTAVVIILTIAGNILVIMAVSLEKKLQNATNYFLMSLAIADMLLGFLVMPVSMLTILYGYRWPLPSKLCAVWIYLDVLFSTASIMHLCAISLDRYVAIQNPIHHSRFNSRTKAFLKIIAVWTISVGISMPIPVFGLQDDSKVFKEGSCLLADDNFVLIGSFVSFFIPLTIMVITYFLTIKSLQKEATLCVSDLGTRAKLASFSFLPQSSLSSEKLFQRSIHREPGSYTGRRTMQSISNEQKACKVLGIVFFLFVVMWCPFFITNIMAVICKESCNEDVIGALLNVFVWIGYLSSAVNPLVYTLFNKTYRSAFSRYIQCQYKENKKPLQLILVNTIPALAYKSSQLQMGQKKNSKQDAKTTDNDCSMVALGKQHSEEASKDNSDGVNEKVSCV
SMILES,activation,Potency
CC[N+](C)(CC)CC,0.0587%,–
C[C@@H]1C[C@H]2[C@@H]3CCC4=CC(=O)C=C[C@]4(C)[C@@]3(Cl)[C@@H](O)C[C@]2(C)[C@@]1(OC(=O)c1ccco1)C(=O)CCl,2.53% [at 35.6 µM],–
COCCOC[C@H](CC1(C(=O)NC2CCC(C(=O)O)CC2)CCCC1)C(=O)Oc1ccc2c(c1)CCC2 (stereo not given in full),-0.553%,–
COc1ccc2cc(S(=O)(=O)N[C@H](CC(=O)N[C@H](Cc3ccc(CN4[C@H](C)CCC[C@@H]4C)cc3)C(=O)N(C)C(C)C)c3ccc4c(c3)OCO4)ccc2c1,-1.03%,–
CCCCC(CC)COC(=O)c1ccccc1 (stereo not given),-1.05%,–
N[C@@H](CCC(=O)N[C@@H](CS)C(=O)NCC(=O)O)C(=O)O,2.78% [at 15.9 µM],–
CN(C)CCCN(C)C,-0.769% [at 7.02 µM],–
Cc1cc(O)ccc1O,1.83%,–
O=[N+]([O-])c1cccc(C(F)(F)F)c1,-0.269%,–
COc1ccc(OC)c(Cl)c1,-7.19%,–
CCOc1cccc(-n2cc(C(=O)N3CCN(c4cc(C(=O)O)c5ccccc5c4)CC3)nc2-c2ccc(C)cc2)c1,–,0.0933 µM (active)
C=CCN(CC=C)CC=C,-0.001%,–
CCOC(=O)C(F)(F)F,-2.14%,–
Cc1onc(-c2c(Cl)cccc2Cl)c1C(=O)N[C@@H]1C(=O)N2[C@@H]1SC(C)(C)[C@@H]2C(=O)O,-0.429% [at 35.6 µM],–
Nc1ccc(N=Nc2ccc(N)cc2)cc1,-1.58% [at 35.6 µM],–
COc1ccc(N=Nc2cc(C)c(N=Nc3ccc(S(=O)(=O)O)cc3)cc2OC)cc1,13.3%,–
Cc1c(N)c(=O)n(-c2ccccc2)n1C,-2.13% [at 35.6 µM],–
Nc1ccc(N)c2ccccc12,–,7.75 µM (active)
CC(C)(C)c1cc(CCC(=O)OCC(COC(=O)CCc2cc(C(C)(C)C)c(O)c(C(C)(C)C)c2)(COC(=O)CCc2cc(C(C)(C)C)c(O)c(C(C)(C)C)c2)COC(=O)CCc2cc(C(C)(C)C)c(O)c(C(C)(C)C)c2)cc(C(C)(C)C)c1O,-1.25% [at 35.6 µM],–
CNCc1ccc(NC(=O)c2c[nH]c3c2C(=O)CCC3)cc1,-0.923%,–

SMILES,activation,Potency
C=Cc1ccc(S(=O)(=O)O)cc1,-1.3%,–
CC(C)CCCCCCCOC(=O)c1ccc(C(=O)OCCCCCCCC(C)C)c(C(=O)OCCCCCCCC(C)C)c1,8.18%,–
COc1ccnc2c1CCCCC2S(=O)c1nc2ccccc2[nH]1 (stereo not given),-5.84% [at 35.6 µM],–
CCn1nc(C(=O)O)c(=O)c2cc3c(cc21)OCO3,-1.62% [at 35.6 µM],–
CC(C(=O)O)c1ccc2c(c1)[nH]c1ccc(Cl)cc12 (stereo not given),-10.9% [at 35.6 µM],–
CC(C)=CCNc1ncnc2c1ncn2[C@@H]1O[C@H](CO)[C@@H](O)[C@H]1O,-1.83% [at 35.6 µM],–
CC(C)CCCCCCOC(=O)C1CCCCC1C(=O)OCCCCCCC(C)C (stereo not given),2.29%,–
COc1cc2ncnc(Nc3ccc(F)c(Cl)c3)c2cc1OCCCN1CCOCC1,-10.2% [at 35.6 µM],–
O=C1Nc2ccc([N+](=O)[O-])cc2C1=O,-6.13%,–
[O-][N+](=Nc1ccccc1)c1ccccc1,-0.628%,–
Nc1ccn(C2CO[C@H](CO)O2)c(=O)n1 (stereo not given in full),–,7.56 µM (active)
O=S(=O)(O)c1cc(S(=O)(=O)O)c2c(N=Nc3ccccc3)c(O)ccc2c1,–,inactive
CCCCCCCCCCCCCCCCN(C)C,3.51% [at 7.02 µM],–
O=CO,0.778% [at 7.02 µM],–
CCCOc1ccc2nc(NC(=O)OC)[nH]c2c1,-9.89% [at 35.6 µM],–
O=C1c2ccccc2C(=O)N1CCc1noc(-c2ccc(CN3CCCCCC3)s2)n1,13.3%,–
CCCCCCOc1cc(C)c(O)c(C)c1C,–,39.4 µM (active)
NCCCOCCOCCOCCCN,-0.932%,–
CCCCCOC(=O)CCCCC,1.57%,–
O=C[C@@H](O)[C@H](O)[C@H](O)CO,-0.0669%,–
